# Assay results published in publication PMC5540273 (PLoS ONE, 2017).
# Test system: PAK2
# Settings: concentration: 1 μM,replicates: in singlicate; n = 1
# 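Note: KINOMEscan kinase panel screen.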
row,SMILES,%Inh [%]
1,O=C(NCCNc1ccnc(NCc2ccc(F)cc2)n1)c1cc2ccccc2s1 [GSK1379944],20
2,Cl.Cl.NC[C@H](CC1CCCCC1)NC(=O)c1cc(Br)c(-c2ccnc3[nH]ccc23)s1 [GSK1581427],36
3,Cc1ccc2c(-c3ccncc3)c(-c3ccc(F)cc3)nn2c1.Cl [GW461484],30
4,CC(C)N1C(=O)Cc2cc(Nc3ncc(C(F)(F)F)c(NCc4cccc(S(C)(=O)=O)c4)n3)ccc21,0
5,CN(C)CC(O)COc1ccc(Nc2nccc(-c3cnn4nc(N5CCOCC5)ccc34)n2)cc1 (stereo not drawn) [GW767488],34
6,COc1ccc(C[C@@H](CN)NC(=O)c2cc(Br)c(-c3ccnc4[nH]ccc34)s2)cc1.Cl.Cl [GSK1389063],62
7,C[C@@H](Oc1cc(-c2cnn(C3CCNCC3)c2)cnc1N)c1c(Cl)ccc(F)c1Cl,9
8,CCN(CC)CCCCNc1ncc2cc(-c3c(Cl)cccc3Cl)c(NC(=O)NC(C)(C)C)nc2n1,2
9,C[C@H]1Oc2cc(cnc2N)-c2c(nn(C)c2C#N)CN(C)C(=O)c2ccc(F)cc21,9
10,CCN(CC)CCOc1ccc(Nc2ncc3cc(-c4c(Cl)cccc4Cl)c(=O)n(C)c3n2)cc1 [SB-601273],17
11,Cl.Cl.NC[C@H](Cc1ccc(C(F)(F)F)cc1)NC(=O)c1cc(Br)c(-c2ccnc3[nH]ccc23)s1 [GSK1487252],33
12,C[C@@H]1CCN(C(=O)CC#N)C[C@@H]1N(C)c1ncnc2[nH]ccc12,0
13,Cc1n[nH]c2ccc(-c3cc(OC[C@@H](N)Cc4ccccc4)cnc3-c3ccoc3)cc12.O=C(O)C(F)(F)F.O=C(O)C(F)(F)F [GSK507358],40
14,CN(C)CCOc1ccc(-c2cc(-c3c[nH]nc3-c3ccccn3)ccn2)cc1 [GW835314],0
15,CCn1c(-c2nonc2N)nc2c(C#CC(C)(C)O)nc(OCCN)cc21.Cl.Cl [GSK902056],36
16,Nc1nc(Nc2ccccc2)cc(-c2ccc3c(N)n[nH]c3c2)n1 [GSK2225749],9
17,Cc1ccc(-n2nc(C(C)(C)C)cc2NC(=O)Nc2ccc(OCCN3CCOCC3)c3ccccc23)cc1 [GW839464],0
18,Cc1cc(C(=O)Nc2ccc(Oc3ccc4nc(NC(=O)C5CC5)cn4n3)cc2)nn1-c1ccccc1,0
19,O=C(NCCCN1CCOC1=O)c1cnc(NCc2cc(Cl)ccc2Cl)nc1NC1CCCC1,17
20,CC(C)Nc1cc(-c2ccc3c(N)n[nH]c3c2)nc(N)n1 [GSK2221681],26
21,CNC(=O)c1ccccc1Sc1ccc2c(/C=C/c3ccccn3)n[nH]c2c1,8
22,NC(=O)c1cc(-c2ccccc2)cc2c(C3CCNCC3)c[nH]c12 [GSK301362],27
23,Cl.Cl.Nc1nc(-c2ccc3c(N)n[nH]c3c2)cc(N2CCCC(NC(=O)c3ccccc3)C2)n1 (stereo not drawn) [GSK2286775],1
24,Cl.Oc1cc(-c2nc(-c3ccccc3)[nH]c2-c2ccncc2)ccc1Cl [SB-386023],20
25,Cc1cc2cn[nH]c2cc1-c1cccc2c(N)c(C(N)=O)nnc12,10
26,Cc1occc1-c1nc(N)c(OC[C@@H](N)Cc2c[nH]c3ccccc23)cc1-c1cc2c(C)n[nH]c2cn1 [GSK1660450],86
27,C=CC(=O)Nc1cc2c(Nc3ccc(F)c(Cl)c3)ncnc2cc1OCCCN1CCOCC1 [GW781483],14

# Test system: PAK3
# Settings: concentration: 1 μM,replicates: in singlicate; n = 1
row,SMILES,%Inh [%]
1,O=C(NCCNc1ccnc(NCc2ccc(F)cc2)n1)c1cc2ccccc2s1 [GSK1379944],0
2,Cl.Cl.NC[C@H](CC1CCCCC1)NC(=O)c1cc(Br)c(-c2ccnc3[nH]ccc23)s1 [GSK1581427],81
3,Cc1ccc2c(-c3ccncc3)c(-c3ccc(F)cc3)nn2c1.Cl [GW461484],19
4,CC(C)N1C(=O)Cc2cc(Nc3ncc(C(F)(F)F)c(NCc4cccc(S(C)(=O)=O)c4)n3)ccc21,19
5,CN(C)CC(O)COc1ccc(Nc2nccc(-c3cnn4nc(N5CCOCC5)ccc34)n2)cc1 (stereo not drawn) [GW767488],4
6,COc1ccc(C[C@@H](CN)NC(=O)c2cc(Br)c(-c3ccnc4[nH]ccc34)s2)cc1.Cl.Cl [GSK1389063],93.9
7,C[C@@H](Oc1cc(-c2cnn(C3CCNCC3)c2)cnc1N)c1c(Cl)ccc(F)c1Cl,0
8,CCN(CC)CCCCNc1ncc2cc(-c3c(Cl)cccc3Cl)c(NC(=O)NC(C)(C)C)nc2n1,7
9,C[C@H]1Oc2cc(cnc2N)-c2c(nn(C)c2C#N)CN(C)C(=O)c2ccc(F)cc21,36
10,CCN(CC)CCOc1ccc(Nc2ncc3cc(-c4c(Cl)cccc4Cl)c(=O)n(C)c3n2)cc1 [SB-601273],47
11,Cl.Cl.NC[C@H](Cc1ccc(C(F)(F)F)cc1)NC(=O)c1cc(Br)c(-c2ccnc3[nH]ccc23)s1 [GSK1487252],83
12,C[C@@H]1CCN(C(=O)CC#N)C[C@@H]1N(C)c1ncnc2[nH]ccc12,1
13,Cc1n[nH]c2ccc(-c3cc(OC[C@@H](N)Cc4ccccc4)cnc3-c3ccoc3)cc12.O=C(O)C(F)(F)F.O=C(O)C(F)(F)F [GSK507358],27
14,CN(C)CCOc1ccc(-c2cc(-c3c[nH]nc3-c3ccccn3)ccn2)cc1 [GW835314],24
15,CCn1c(-c2nonc2N)nc2c(C#CC(C)(C)O)nc(OCCN)cc21.Cl.Cl [GSK902056],10
16,Nc1nc(Nc2ccccc2)cc(-c2ccc3c(N)n[nH]c3c2)n1 [GSK2225749],0
17,Cc1ccc(-n2nc(C(C)(C)C)cc2NC(=O)Nc2ccc(OCCN3CCOCC3)c3ccccc23)cc1 [GW839464],35
18,Cc1cc(C(=O)Nc2ccc(Oc3ccc4nc(NC(=O)C5CC5)cn4n3)cc2)nn1-c1ccccc1,3
19,O=C(NCCCN1CCOC1=O)c1cnc(NCc2cc(Cl)ccc2Cl)nc1NC1CCCC1,0
20,CC(C)Nc1cc(-c2ccc3c(N)n[nH]c3c2)nc(N)n1 [GSK2221681],0
21,CNC(=O)c1ccccc1Sc1ccc2c(/C=C/c3ccccn3)n[nH]c2c1,0
22,NC(=O)c1cc(-c2ccccc2)cc2c(C3CCNCC3)c[nH]c12 [GSK301362],38
23,Cl.Cl.Nc1nc(-c2ccc3c(N)n[nH]c3c2)cc(N2CCCC(NC(=O)c3ccccc3)C2)n1 (stereo not drawn) [GSK2286775],0
24,Cl.Oc1cc(-c2nc(-c3ccccc3)[nH]c2-c2ccncc2)ccc1Cl [SB-386023],0
25,Cc1cc2cn[nH]c2cc1-c1cccc2c(N)c(C(N)=O)nnc12,85
26,Cc1occc1-c1nc(N)c(OC[C@@H](N)Cc2c[nH]c3ccccc23)cc1-c1cc2c(C)n[nH]c2cn1 [GSK1660450],75
27,C=CC(=O)Nc1cc2c(Nc3ccc(F)c(Cl)c3)ncnc2cc1OCCCN1CCOCC1 [GW781483],0
